Source: PubChem BioAssay AID1851 (National Center for Advancing Translational Sciences (NCATS), 2009)
Where “and” joins values, the source holds several entries; their conditions need not be identical. Identical values can stand only once. About 5,800 (36%) of roughly 16,000 compounds were called active. Roughly 23% stayed inconclusive and do not appear here. The call rests on the fitted dose curve; in most records, active means well fitted curve in the direction sought with a large enough effect; inconclusive means small, poorly fitted or top-dose-only effect, or effect the other way; inactive means no such curve, though single readings can be large or run the other way. The list shows a part of the results.

Biological target: Cytochrome P450 2C19 (Homo sapiens) (UniProt P33261)
Sequence (P33261 whole entry, looked up): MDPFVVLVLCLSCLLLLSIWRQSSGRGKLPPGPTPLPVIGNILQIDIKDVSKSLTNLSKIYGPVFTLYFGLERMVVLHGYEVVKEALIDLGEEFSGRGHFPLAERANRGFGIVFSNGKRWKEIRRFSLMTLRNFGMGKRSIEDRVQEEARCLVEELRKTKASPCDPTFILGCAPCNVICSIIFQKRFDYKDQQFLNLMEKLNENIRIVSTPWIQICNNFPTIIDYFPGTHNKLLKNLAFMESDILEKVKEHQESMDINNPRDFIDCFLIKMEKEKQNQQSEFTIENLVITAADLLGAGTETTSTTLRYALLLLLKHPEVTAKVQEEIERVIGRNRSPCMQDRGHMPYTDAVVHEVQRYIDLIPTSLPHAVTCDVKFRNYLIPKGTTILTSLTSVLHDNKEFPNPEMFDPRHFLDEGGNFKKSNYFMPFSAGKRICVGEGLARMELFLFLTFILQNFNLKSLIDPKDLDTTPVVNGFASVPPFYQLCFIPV
Assay: Cytochrome panel assay with activity outcomes
Settings: recombinant CYP, pro-luciferin dealkylation, luminescence, p450-cyp2c19; series mostly up to 57.1 µM; activity, negative = inhibition: at the top concentration
On the % scale 0 is the no-effect control and ±100 the full control effect.

| Structure (SMILES) | activity, negative = inhibition | AC50 |
| --- | --- | --- |
| Cc1cc(C)n2nc(-c3sccc3-n3cccc3)cc2n1 |  | 7.08 µM (active) |
| Cc1noc(C)c1-c1ccc2ncnc(NCc3cccnc3)c2c1 |  | 0.02 µM (active) |
| O=C(Nc1ccc(C(=O)Nc2ccc(C(=O)Nc3ccc(S(=O)(=O)O)c4cc(S(=O)(=O)O)cc(S(=O)(=O)O)c34)cc2)cc1)Nc1ccc(C(=O)Nc2ccc(C(=O)Nc3ccc(S(=O)(=O)O)c4cc(S(=O)(=O)O)cc(S(=O)(=O)O)c34)cc2)cc1 | -38.1% (inactive) |  |
| CS(=O)(=O)c1ccc([C@H](O)[C@H](CO)NC(=O)C(Cl)Cl)cc1 | -51.5% [at 25.6 µM] (inactive) |  |
| COc1ccccc1CN1CC[C@@]2(CCCN(C(C)=O)C2)C1 | 0.515% (inactive) |  |
| CCCCC1(C)Nc2ccccc2-c2nc3ccccc3n21 (configuration not stated) |  | 0.708 µM (active) |
| CCCC(=O)Nc1cc(-c2cn3cccnc3n2)ccc1OC | -18.8% (inactive) |  |
| COc1ccccc1CNc1ncnc2ccc(-c3cccc(C#N)c3)cc12 |  | 5.01 µM (active) |
| COC(=O)c1ccc(NC(=O)c2ccccc2)o1 | -23.3% (inactive) |  |
| O=C(NCCCCc1ccccc1)C1CC(c2ccccc2[N+](=O)[O-])=NO1 (configuration not stated) |  | 7.08 µM (active) |
| Cn1c(=O)c(-c2ccc(Cl)cc2)nc2cnc(Nc3ccccc3)nc21 | 6.65% (inactive) |  |
| COc1ccc(S(=O)(=O)N2CCCCCC2)cc1N(C)S(=O)(=O)c1ccc(Cl)cc1 |  | 5.01 µM (active) |
| O=C(O)C[C@H](NC(=O)CP(=O)(O)O)C(=O)O.[NH-][C@@H]1CCCC[C@@H]1[NH-].[Pt] | -14.4% [at 11.4 µM] (inactive) |  |
| CC(=O)Nc1ccc(S(=O)(=O)NC2(C(F)(F)F)NC(=O)N(c3ccc(Cl)cc3)C2=O)cc1 (configuration not stated) | 1.91% (inactive) |  |
| Cc1ccc2nc(Cc3ccc(N)cc3)[nH]c2c1 |  | 3.55 µM (active) |
| COC(=O)[C@@]1(Cc2ccc(F)cc2)[C@H]2c3cc(C(=O)N4CCCC4)n(CCc4ccc(O)c(O)c4)c3C[C@H]2CN1C(=O)c1ccccc1 |  | 15.8 µM (active) |
| Cc1cnc(CNc2ncnc3ccc(-c4cccc(C#N)c4)cc23)cn1 | -9.68% (inactive) |  |
| Cc1cc(C)c(O)c(Cc2cccc(Cc3cc(C)cc(C)c3O)c2O)c1 | 8% [at 11.4 µM] (inactive) |  |
| c1csc(CNc2ccnc(-c3ccc4c(c3)OCO4)n2)c1 |  | 5.01 µM (active) |
| CC1=NN(c2ccccc2)C(=O)/C1=C\c1c(C)[nH]n(-c2ccccc2)c1=O | -3.54% (inactive) |  |
| CN(C)Cc1ccccc1-c1nc(NCc2ccccc2)c2ccccc2n1 | -36.4% (inactive) |  |
| CCOC(=O)CCN1C(=O)[C@H]2[C@H]3[C@H](O)[C@H](O)C/C(=N/OC[C@@H](O)COCc4ccco4)[C@H]3CC[C@@H]2C1=O | 34% [at 11.4 µM] (inactive) |  |

| Structure (SMILES) | activity, negative = inhibition | AC50 |
| --- | --- | --- |
| CSC1=N/C(=C\c2ccc(C)cc2)C(=O)S1 |  | 7.94 µM (active) |
| CC[C@@]1(O)C(=O)COc2c1cc1n(c2=O)Cc2c-1nc1cccc(C(C)C)c1c2[Si](C)(C)C | 27.7% (inactive) |  |
| COC(=O)[C@@]1(Cc2ccc(OC)cc2)[C@H]2c3cc(C(=O)N4CCCC4)n(CCc4c[nH]c5ccc(O)cc45)c3C[C@H]2CN1C(=O)c1ccccc1 |  | 10 µM (active) |
| O=C(O)C1=CCNCC1 |  | inactive |
| CCC(C)NC(=O)C1c2cc(OC)c(OC)cc2C(=O)N(C)C1c1cccs1 (configuration not stated) | -15% (inactive) |  |
| Cc1onc(-c2c(Cl)cccc2Cl)c1C(=O)Nc1ccc2c(c1)OCO2 |  | 1.12 µM (active) |
| CCOc1ccc(/C(O)=C2/C(=O)C(=O)N(CCCn3ccnc3)C2c2cccs2)cc1Cl (configuration not stated) |  | 14.1 µM (active) |
| CN(C)Cc1ccccc1-c1nc(N2CCOCC2)c2ccccc2n1 | 30.7% (inactive) |  |
| C[C@@H]1/C=C\CC(=O)OC[C@H]2O[C@@H](C=C[C@@H]2O)[C@H](C)/C=C\CC(=O)OC1 | -20.4% [at 11.4 µM] (inactive) |  |
| Nc1nc(SCCc2ccccc2)c2[nH]cnc2n1 |  | 0.631 µM (active) |
| FC(F)(F)c1cnc(/C=C/Nc2ccccc2Cl)c(Cl)c1 | -25.2% (inactive) |  |
| O=C(c1cccc(F)c1)N1CCC2(CC1)CN(C(c1ccccc1)c1ccccc1)C2 | 18.4% (inactive) |  |
| CCC(=O)O[C@@H]1[C@H](C)O[C@H](O[C@H]2[C@@H](N(C)C)[C@H](O)[C@@H](O[C@@H]3[C@@H](CC=O)C[C@@H](C)[C@@H](O)/C=C\C=C/C[C@@H](C)OC(=O)C[C@@H](OC(=O)CC)[C@H]3OC)O[C@H]2C)C[C@]1(C)O | -40.3% [at 25.6 µM] (inactive) |  |
| O=C(O)c1cc(C(=O)C(=O)c2cc(C(=O)O)c(O)c3ccccc23)c2ccccc2c1O | -29.3% [at 11.4 µM] (inactive) |  |
| CC1=NCC[N@@+]1(CCc1ccccc1)Cc1ccccc1 | 32.9% [at 11.4 µM] (inactive) |  |
| CC(=O)N1CCC[C@@]2(CCN(c3ncccn3)C2)C1 | -0.379% (inactive) |  |
| CN(C)CCNc1oc(COc2ccc(Cl)cc2Cl)nc1C#N | 0.262% (inactive) |  |
| N[C@@](CC(=O)O)(Cc1ccccc1)C(=O)O | 22.4% [at 11.4 µM] (inactive) |  |
| COc1ccc([N+](=O)[O-])cc1NC(=S)NC(NC(=O)Cc1ccc(OC)c(OC)c1)C(Cl)(Cl)Cl (configuration not stated) |  | 0.708 µM (active) |
| O=C(Oc1ccccc1)N1CCC2(CCCN(c3ccccn3)C2)CC1 |  | 7.94 µM (active) |
| O=C(O)C[C@H](Cc1ccccc1)C(=O)O | -9.67% [at 11.4 µM] (inactive) |  |
| CN(CCC(=O)O)S(=O)(=O)c1ccccc1 | -21.5% [at 11.4 µM] (inactive) |  |

| Structure (SMILES) | activity, negative = inhibition | AC50 |
| --- | --- | --- |
| COc1ccc(-c2cn3c(C)c(C(=O)NCCN4CCOCC4)sc3n2)cc1 | -22.6% (inactive) |  |
| O=C(OCc1nc2ccccc2[nH]1)C12CC3CC(CC(C3)C1)C2 |  | 2.51 µM (active) |
| C=CCn1c(NCc2ccccc2)nc2ccccc21 |  | 3.16 µM (active) |
| COc1ccc(O[C@H]2C=C[C@@H](c3ccccc3)O[C@@H]2CO/N=C(\C)CCN2CCCc3nc(C)c(C)cc32)cc1 |  | 0.398 µM (active) |
| COCC(=O)O[C@]1(CCN(C)CCCc2nc3ccccc3[nH]2)CCc2cc(F)ccc2[C@@H]1C(C)C | -8.93% (inactive) |  |
| CC(C)CN1CCC2(CC1)CCN(C(=O)c1cccc(F)c1)CC2 | -11.2% (inactive) |  |
| Cc1ccc(NC(=O)Cn2nc([N+](=O)[O-])c(Br)c2C)cc1C |  | 5.62 µM (active) |
| COc1ccc(CN(CCC#N)C(=S)NC(=O)c2ccccc2)cc1 |  | 7.94 µM (active) |
| C/C(CCN1CCCCc2nc(C)c(C)cc21)=N\OC[C@@H](C)[C@H](OCc1ccccc1)C(C)C | -22.2% [at 11.4 µM] (inactive) |  |
| COc1cc(/C=C(/NC(=O)c2ccccc2Cl)C(=O)O)cc(OC)c1OC | -19.5% (inactive) |  |
| C[C@@]12CCC(=O)C=C1CC[C@H]1[C@@H]2[C@@H](O)C[C@]2(C)[C@@H]1CC[C@@]2(O)C(=O)COC(=O)C1CCCC1 | -27.7% [at 11.4 µM] (inactive) |  |
| COC(=O)c1cc(C#N)c(NCc2ccc(Cl)cc2Cl)nc1C | -14% (inactive) |  |
| COc1cccc([C@@H]2Oc3ccc(OC)cc3/C(=N/OC[C@@H](O)COCc3ccco3)[C@@H]2O)c1 |  | 1.58 µM (active) |
| Clc1ccccc1-c1cncnc1NCc1cccs1 |  | 1.58 µM (active) |
| CC[C@H](C)[C@@H]1O[C@]2(CC[C@@H]1C)C[C@H]1C[C@H](CC=C(C)[C@@H](O[C@H]3C[C@H](OC)[C@H](O[C@H]4C[C@H](OC)[C@H](O)[C@H](C)O4)[C@H](C)O3)[C@@H](C)C=CC=C3CO[C@@H]4[C@@H](O)C(C)=C[C@H](C(=O)O1)[C@@]34O)O2 | -24.9% (inactive) |  |
| COC(=O)C1CC1C(NC(=O)[C@H]1CCCCN1)c1ccccc1 (some centres not stated) | -41% (inactive) |  |
| Cc1ccc(C(=O)NC(=S)NCC(=O)c2ccccc2)cc1 | -26.2% (inactive) |  |
| COc1ccc(O[C@H]2C=C[C@@H](c3ccccc3)O[C@H]2COC(=O)CC/C(C)=N\O[C@@H](C)CN2CCCc3nc(C)c(C)cc32)cc1 |  | 3.16 µM (active) |
| O=C(c1cccc(F)c1)N1CCC2(CCCN(c3ncccn3)C2)CC1 |  | 6.31 µM (active) |
| Oc1ccc2ccccc2c1CN(Cc1c(O)ccc2ccccc12)C1CCCCC1 |  | 1 µM (active) |
| CCOC(=O)c1c(NC(=O)Cn2nc([N+](=O)[O-])c(Br)c2C)sc2c1CCC(C)C2 (configuration not stated) |  | 8.91 µM (active) |
| O=C(CSc1nnc(-c2ccco2)n1-c1ccccc1)NCc1ccco1 |  | 8.91 µM (active) |

| Structure (SMILES) | activity, negative = inhibition | AC50 |
| --- | --- | --- |
| CC1(C)NC(=O)N(c2ccc([N+](=O)[O-])c(C(F)(F)F)c2)C1=O |  | 126 nM (active) and 251 nM (active) |
| COCCn1c(=O)c(-c2cccc(Cl)c2)nc2cncnc21 | -24.7% (inactive) |  |
| O=C(N[C@@H](Cc1ccccc1)C(=O)CCl)OCc1ccccc1 |  | 5.01 µM (active) |
| CN(C)c1ccc(-c2nc(NC3CCNCC3)c3ccccc3n2)cc1 | -7.38% (inactive) |  |
| NS(=O)(=O)c1cc(Cl)c(Cl)c(S(N)(=O)=O)c1 | 26.8% [at 25.6 µM] (inactive) |  |
| CCCNC(=O)N1CCC(C(=O)c2ccc(F)cc2)CC1 |  | 17.8 µM (active) |
| CC(=O)NS(=O)(=O)c1ccc(NC(=S)NC(=O)c2ccco2)cc1 | 7.63% (inactive) |  |
| c1ccc(-c2ccc(C3=Nn4c(Cn5nnc6ccccc65)nnc4SC3)cc2)cc1 |  | 14.1 µM (active) |
| NC[C@](O)(CS(=O)(=O)O)c1ccc(Cl)cc1 | 16% (inactive) |  |
| Cc1csc(NC(=O)CNS(=O)(=O)c2cccs2)n1 |  | 14.1 µM (active) |
| CC(C)(C)NC[C@@H](O)c1ccc(O)c(CO)n1 | 27.5% [at 11.4 µM] (inactive) |  |
| CCOc1ccc(N(C(C)C(=O)N/N=C(\C)c2cccc(NC(=O)c3ccccc3)c2)S(C)(=O)=O)cc1 (configuration not stated) |  | 3.98 µM (active) |
| COCCNC(=O)CCCCCn1c(=S)[nH]c2ccccc2c1=O |  | 22.4 µM (active) |
| C=CCOC(=O)C1=C(C)NC(SC)=C(C#N)C1c1cccs1 (configuration not stated) |  | 0.178 µM (active) |
| O=S1(=O)C=C(Oc2ccc3ccccc3c2)c2ccccc21 |  | 3.55 µM (active) |
| COc1ccccc1NC(=S)NCCc1ccccc1 |  | 3.16 µM (active) |
| CC(=O)OC[C@@H]1O[C@@H](O/N=C2/C[C@@H](O)[C@@H](O)[C@@H]3[C@@H]4C(=O)N([C@@H](C)c5ccccc5)C(=O)[C@H]4CC[C@H]23)[C@H](OC(C)=O)[C@H](OC(C)=O)[C@@H]1OC(C)=O | -3.3% [at 11.4 µM] (inactive) |  |
| CC[C@]1(O)C[C@@H]2CN(CCc3c([nH]c4ccccc34)[C@](C(=O)OC)(c3cc4c(cc3OC)N(C=O)[C@H]3[C@@](O)(C(=O)OC)[C@H](C(=O)OC)[C@@]5(CC)C=CCN6CC[C@]43[C@H]65)C2)C1 | -33.8% (inactive) |  |
| COc1cccc(-c2cncnc2NCc2cccc(C)c2)c1 |  | 0.794 µM (active) |
| c1ccc(CNc2ccnc(-c3ccoc3)n2)cc1 |  | 3.98 µM (active) |
| C/C(CCN1CCc2nc(-c3ccccc3)c(-c3ccccc3)cc2C1)=N\O[C@@H](C)CN1CCCc2nc(C)c(C)cc21 | -28.4% [at 11.4 µM] (inactive) |  |
